Compound activity as filed in PubChem BioAssay.
ANO1 block = TMEM16A chloride channel inhibitors, primary screen, cell-based, HTS. AID 588511, 2011. Anoctamin-1 (Mus musculus), Q8BHY3. actives 1.2% (n = 310,000). normalized B-score (activity score, 25-100; higher = stronger inhibition) at 10 µM. HEK293 TMEM16A/YFP iodide influx fluorescence, ionomycin;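 active means ratio plate-corrected score three or more library SD toward inhibition, starting fluorescence score within five deviations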;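 further: score derived from kinetic fluorescence span divided by baseline fluorescence per well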
CHT inh = inhibitors of human choline transporter CHT; B-score at 10 µM; AID 488975, 2010; High affinity choline transporter 1 (Homo sapiens), Q9GZV3; CHT-expressing cells, membrane potential dye, choline response; hits give low values; actives 0.86% (n = 310,000);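 active means B-score over 3 SD under the library average, and starting fluorescence ratio not unusually high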;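 further: choline stimulus applied at its EC90 after an EC20 pre-addition; B-score computed on integrated fluorescence ratio after choline addition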
HDAC3 inh = HDAC3 deacetylase inhibitors, primary screen, biochemical, fluorescence, cell-free homogeneous | AID 2718, 2010 | actives 0.15% (n = 320,000) | Histone deacetylase 3 (Homo sapiens), O15379 | inhibition, % at 8.3 µM | recombinant HDAC3, fluorogenic peptide/trypsin coupled; in the data active means inhibition above about 26%, passing the limit was not always enough; inconclusive means no clear call, values can overlap the other calls
TMEM16A act = TMEM16A chloride channel activators or potentiators, primary screen, cell-based, HTS; actives 0.3% (n = 340,000); AID 623877, 2012; B-score at 10 µM; HEK293 TMEM16A/YFP-H148Q/I152L, iodide quench fluorescence; hits give low values;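 active means fluorescence-ratio B-score plate-corrected deviation score at least 3 library SD below zero, with starting fluorescence score within 5 deviations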;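 further: channel opened by trigger with iodide after compound preincubation; score built on the fluorescence ratio of max minus min over baseline; more negative score means more quench and so TMEM16A activation or potentiation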
CHT PAM = CHT positive allosteric modulators, primary screen, cell-based, membrane potential dye, choline EC20. High affinity choline transporter 1 (Homo sapiens), Q9GZV3. CHT-expressing cells; hits give high values; LV-AA mutant CHT in HEK293 cells. B-score at 10 µM. actives 0.49% (n = 310,000). AID 488977, 2010;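 active means initial fluorescence not abnormally high and integrated response B-score, plate-corrected, over 3 SD above library mean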
PHOSPHO1 inh = PubChem AID 1565; recombinant PHOSPHO1, absorbance phosphatase assay; actives 1.1% (n = 290,000); inhibition, % at 13.3 µM; in the data active means inhibition above about 60%
TMEM16A reconf = TMEM16A chloride channel inhibitors, confirmation, cell-based, re-confirmation; shares compounds with ANO1 block; HEK293 TMEM16A/YFP-H148Q, iodide quench fluorescence; ionomycin added to raise cell calcium; inhibition, % at 10 µM; actives 39% (n = 2,300); AID 652189, 2013;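 active means mean duplicate percent inhibition, scaled so buffer wells are 0 and the reference blocker 100, over three buffer SD above buffer mean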
HEK293 Ca mobil = calcium mobilization in TMEM16A/YFP HEK293 cells, confirmation, counter-screen for TMEM16A inhibitor project | shares compounds with ANO1 block | Fluo4 calcium mobilization | calcium response (% of ionomycin), % at 10 µM | actives 2% (n = 2,300) | AID 652231, 2013;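 active means duplicate-averaged calcium signal over 20% of the ionomycin maximum, relative to buffer baseline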;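 further: each well's signal is peak minus trough fluorescence divided by its pre-addition baseline; 0% = buffer wells and 100% = ionomycin wells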
YFP-HEK293 quench = iodide YFP quench changes in parental YFP-HEK293, counter-screen for TMEM16A inhibitor project, cell-based. ionomycin. 2,300 tested, under 10 active. shares compounds with ANO1 block. YFP ratio F(max-min)/F0 at 10 µM;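 active means yellow fluorescent protein signal ratio exceeding the buffer control mean by over 5 SD of those controls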;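 further: ratio is mean of duplicate wells from kinetic YFP trace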
ClC-1 inh = ClC-1 chloride channel inhibition, selectivity assay for TMEM16A inhibitor project, cell-based, voltage-dependent ClC-1; shares compounds with ANO1 block; CHO ClC-1-YFP, iodide influx fluorescence quench; iodide control reads 0, buffer control 100; ratio percent, % at 10 µM; 2,300 tested, under 10 active; AID 652236, 2013;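 active means duplicate-mean ratio percent above the mean of iodide-only control wells, which defines zero, plus 5 of their SD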;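 further: higher percent means stronger block of ClC-1 iodide influx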
Target sequence (P35524 whole entry, looked up): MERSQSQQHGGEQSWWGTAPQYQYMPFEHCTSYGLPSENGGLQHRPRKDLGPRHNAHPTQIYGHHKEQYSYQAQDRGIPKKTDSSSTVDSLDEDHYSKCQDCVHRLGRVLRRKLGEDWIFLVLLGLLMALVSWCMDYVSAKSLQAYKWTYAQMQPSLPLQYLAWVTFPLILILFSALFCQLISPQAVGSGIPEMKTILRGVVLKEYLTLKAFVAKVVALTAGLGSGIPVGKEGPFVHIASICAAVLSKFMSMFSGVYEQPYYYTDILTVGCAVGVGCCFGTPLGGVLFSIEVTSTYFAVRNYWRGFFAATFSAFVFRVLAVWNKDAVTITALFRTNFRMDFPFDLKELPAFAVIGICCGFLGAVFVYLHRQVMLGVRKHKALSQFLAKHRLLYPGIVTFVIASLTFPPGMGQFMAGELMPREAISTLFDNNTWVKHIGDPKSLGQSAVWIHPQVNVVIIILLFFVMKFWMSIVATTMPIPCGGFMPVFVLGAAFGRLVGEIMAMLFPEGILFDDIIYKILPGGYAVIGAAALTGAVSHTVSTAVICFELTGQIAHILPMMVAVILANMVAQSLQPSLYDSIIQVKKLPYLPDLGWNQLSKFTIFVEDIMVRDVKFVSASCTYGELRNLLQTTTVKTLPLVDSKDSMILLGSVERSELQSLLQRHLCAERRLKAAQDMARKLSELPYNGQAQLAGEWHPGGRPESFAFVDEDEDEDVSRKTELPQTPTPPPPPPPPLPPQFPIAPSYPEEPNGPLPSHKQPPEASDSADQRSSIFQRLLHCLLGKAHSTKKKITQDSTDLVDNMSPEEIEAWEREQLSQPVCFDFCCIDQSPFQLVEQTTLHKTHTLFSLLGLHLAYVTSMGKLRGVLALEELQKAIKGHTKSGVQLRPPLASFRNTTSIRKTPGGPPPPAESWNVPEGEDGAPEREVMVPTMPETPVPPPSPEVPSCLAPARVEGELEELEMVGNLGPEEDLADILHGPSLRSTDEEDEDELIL
The depositor's hits bear a star; i = inactive; ? = inconclusive; . = no result given. The list is not random: actives were taken first. Their share in the collection is about 3.2%.

SMILES | ANO1 block | CHT inh | HDAC3 inh | TMEM16A act | CHT PAM | PHOSPHO1 inh | TMEM16A reconf | HEK293 Ca mobil | YFP-HEK293 quench | ClC-1 inh
c1ccc(-c2csc(N3CCN(c4ccccn4)CC3)n2)cc1 | 25* | i | 3 | i | i | -17 | i | i | -1.1 | -8
CCc1c(C)nc2ncnn2c1NCCc1ccc(OC)cc1 | 25* | i | -1 | i | i | 34 | i | i | -0.82 | -20
Cc1ccc(C)c(OCCC(=O)OCC(=O)Nc2ccc(C)c(S(=O)(=O)N3CCCCC3)c2)c1 | 25* | i | 17 | i | i | . | i | i | -1.1 | -14
Cc1nn(-c2cc(C(F)(F)F)ccc2Cl)c2nc(C(F)(F)F)[nH]c(=O)c12 | i | i | 0 | i | i | -10 | . | . | . | .
Cc1nc(C)c(-c2csc(Nc3ccccn3)n2)s1 | 25* | i | -1 | i | i | 26 | 28%* | i | -1.1 | -6
CCOC(=O)c1sc(=S)n(-c2ccccc2)c1N | i | i | 1 | i | i | -42 | . | . | . | .
CCOc1cc(C(=O)Nc2cc(C)ccn2)cc(OCC)c1OCC | 100* | i | -5 | i | i | -3 | i | i | -1.4 | -2
COc1ccc(NC(=O)Cn2nnc(-c3ccccc3F)n2)cc1 | i | i | -12 | i | i | -14 | . | . | . | .
CCOCCCN(CCC#N)S(=O)(=O)c1ccc(S(=O)(=O)N2CCCC2)cc1 | i | i | 2 | i | i | -16 | . | . | . | .
CCOC(=O)C(CCC(=O)O)(CCC(C)C)c1csc(N)n1 (centres undefined) | 100* | i | -7 | i | i | 6 | i | i | -0.97 | -14
COc1ccc(CCNC(=O)c2ccc(-c3ccc([N+](=O)[O-])cc3Cl)o2)cc1 | i | i | -12 | i | i | -4 | . | . | . | .
Cc1cc(Cl)ccc1OCC(=O)Nc1cccnc1 | i | i | -9 | i | i | 22 | . | . | . | .
COc1ccc(-c2csc(NC(=O)c3cc(C)oc3C)n2)cc1OC | i | i | 12 | i | i | -20 | . | . | . | .
O=C1NCCCC1C(=O)NCCN1C(=O)CCC1=O (centres undefined) | i | i | 7 | i | i | 3 | . | . | . | .
CCOc1ccc(C(=O)NCc2cccnc2)cc1[N+](=O)[O-] | i | i | 0 | i | i | 51 | . | . | . | .
CC(C)c1ccc(OCc2ccc(C(=O)N3CCCC3)o2)cc1 | 25* | i | 0 | i | 7.1* | 17 | 53%* | i | -1.1 | -15
CCOC(=O)c1c(-c2ccccc2)csc1NC(=O)CSc1nc(N)cc(N)n1 | 25* | i | 8 | i | i | 6 | 30%* | i | -0.85 | -5
CCOC(=O)c1ccc(NC(=S)NCCc2ccccc2)cc1 | 25* | i | 4 | i | i | 25 | 18%* | i | -1.2 | -19
CCOC(=O)c1ccccc1NS(=O)(=O)c1ccc(C)cc1 | i | i | -5 | i | i | 2 | . | . | . | .
